The source of these data is PubChem BioAssay (NCATS).

Experiment [1] can be described thus: Primary qHTS for inhibitors of nuclear receptor binding SET domain protein 2 (NSD2) in an RCH-ACV wild type WT cells (2C) (AID 1645877; further: nearly all actives have a fitted effect of over 70% in size; further: potency means the concentration at half of the fitted maximal effect; on activity change, negative = cell killing: on the % scale 0 is the no-effect control and ±100 the full control effect). (In general: In qHTS, concentration-response curves come from the screen itself.)
The target of experiment [2] is Glutathione peroxidase 1 (Homo sapiens) (UniProt P07203). As to the kind of experiment: Primary qHTS Assay for Inhibitors of Recombinant Selenoprotein Glutathione Peroxidase 1 (GPX1) (AID 1845191). Further: nearly all actives have a fitted effect of over 65% in size. Further: potency means the concentration at half of the fitted maximal effect. On activity, negative = inhibition: on the % scale 0 is the no-effect control and ±100 the full control effect. The gist of the method:
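Recombinant GPX1 (10 nM final) was preincubated with compound for 30 min at room temperature, then reacted with 1 mM GSH, 0.5 mM CHP, 0.5 mM NADPH and 100 nM glutathione reductase; NADPH fluorescence (340/450 nm) was read at 0 and 15 min.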

In experiment [3] the target is Phospholipid hydroperoxide glutathione peroxidase GPX4 (Homo sapiens) (UniProt P36969). As to the kind of experiment: Primary qHTS Assay for Inhibitors of Recombinant Selenoprotein Glutathione Peroxidase 4 (GPX4) (AID 1845192). Further: nearly all actives have a fitted effect of over 65% in size. Further: potency means the concentration at half of the fitted maximal effect. On activity change, negative = inhibition: series mostly up to about 50 µM; on the % scale 0 is the no-effect control and ±100 the full control effect. The gist of the method:
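GR-coupled readout: 100 nM GR, 1 mM GSH, 0.5 mM NADPH; NADPH fluorescence (ex 340/em 450 nm) read at t=0 and after 15 min RT. GPX4 200 nM, preincubated 30 min with compound; substrate 0.5 mM CHP.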

The target in experiment [4] is Luciferin 4-monooxygenase (Photinus pyralis) (UniProt P08659). Description: Primary firefly luciferase (FLuc) qHTS assay for identification of artifact compounds. (AID 1845220). Further: nearly all actives have a fitted effect of over 60% in size.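 On activity change, negative = inhibition: series mostly up to about 54 µM; plate controls were DMSO vehicle for no effect and no enzyme for full effect.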 The gist of the method:
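qHTS, 15 min compound preincubation with substrate (10 uM luciferin, 10 uM ATP) at RT, then 10 nM FLuc; 5 min; luminescence; % inhibition vs no-enzyme/DMSO controls, 4-parameter Hill fit.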

For experiment [5], the system named is Nanoluciferase (engineered Oplophorus gracilirostris luciferase). Description: Primary Nanoluciferase (NLuc) qHTS assay for identification of artifact compounds. (AID 1845222).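 Further: series mostly up to about 54 µM; 0% = DMSO and -100% = no enzyme.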 The method, boiled down: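 Luminescence read-out of secreted NLuc in S16 cell conditioned medium (1:55); compounds tested with 15 min RT preincubation, then Nano-Glo substrate 1:100, 5 min. % inhibition vs no-enzyme and DMSO controls, 4-parameter Hill fit.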

A short description of experiment [6]: Primary redox qHTS assay for identification of artifact compounds. (AID 1845223).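 Further: 0% = DMSO and 100% = reference compound.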 The method, boiled down: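 Amplex Red (25 uM) and HRP (250 mU/mL) in HBSS, with compounds for 15 min, then 250 uM DTT for 30 min, room temperature, dark. Fluorescence 525/598 nm read; normalized to DMSO and 10 uM DA3003; Hill fit.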
Experiment [7] can be described thus: Primary fluorescence-based thiol-reactive (MSTI) qHTS assay for identification of artifact compounds. (AID 1845221). Further: nearly all actives have a fitted effect of over 65% in size. Further: potency means the concentration at half of the fitted maximal effect.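 On activity change, negative = thiol reactive: series mostly up to about 54 µM; thiol-reactive compounds lower the probe fluorescence signal.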 The gist of the method: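 qHTS titration of compound; 4 uM MSTI, PBS pH 7.4, 2% DMSO; 1 h RT, dark; fluorescence 525/598 nm; normalized to Acetyl-MSTI and MSTI; 4-parameter Hill fit.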

“And” between values parts separate entries of the source, which are not always exact repeats. Identical values can stand only once. Unmarked numbers belong to inactive results. Records with an inconclusive call do not appear. The source made the active and inactive calls. The call rests on the fitted dose curve; in most records, active means well fitted curve in the direction sought with a large enough effect; inconclusive means small, poorly fitted or top-dose-only effect, or another doubt; inactive means no such curve, though single readings can be large; an effect the other way counts as inactive or inconclusive.

Chain of Glutathione peroxidase 1 (Homo sapiens) (P07203 whole entry, looked up): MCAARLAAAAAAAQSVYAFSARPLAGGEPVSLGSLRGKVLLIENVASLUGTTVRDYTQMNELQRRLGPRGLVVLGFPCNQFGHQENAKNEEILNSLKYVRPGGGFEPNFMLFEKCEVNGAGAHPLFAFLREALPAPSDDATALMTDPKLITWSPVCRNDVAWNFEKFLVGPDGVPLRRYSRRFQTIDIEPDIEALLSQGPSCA
Chain of Phospholipid hydroperoxide glutathione peroxidase GPX4 (Homo sapiens) (P36969 whole entry, looked up): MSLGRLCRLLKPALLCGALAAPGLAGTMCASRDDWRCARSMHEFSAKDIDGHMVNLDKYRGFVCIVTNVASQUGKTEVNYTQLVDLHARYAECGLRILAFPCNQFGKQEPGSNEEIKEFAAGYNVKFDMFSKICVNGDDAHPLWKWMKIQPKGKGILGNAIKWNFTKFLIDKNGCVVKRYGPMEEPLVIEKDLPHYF

Consider `CCOc1cc(N2CCC(O)CC2)ccc1Nc1ncc2c(n1)N(C1CCCC1)CCC(=O)N2C`, for which the Potency in experiment [1] was 1.83 µM (active). The Potency result in experiment [2], in experiment [3], in experiment [4], in experiment [5] and in experiment [6] was “inactive” throughout.

As for `COc1ccc(-c2ccc3c(N4CCOCC4)nc(N4CC(C)OC(C)C4)nc3n2)cc1CO` (centres undefined), the Potency in experiment [1] is 0.291 µM (active); in experiment [2], 18 µM (active); in experiment [3] it was 22.7 µM (active). Besides, the Potency entry in experiment [7], in experiment [5] and in experiment [6] was “inactive” in each case.

Consider `CC(=O)NCC(=O)N1C2CCC1c1cc(Nc3ncc(C(F)(F)F)c(NC4CCC4)n3)ccc12` (centres undefined), for which, in experiment [1], the Potency was 0.0205 µM (active). Besides, the Potency result in experiment [2], in experiment [3], in experiment [7] and in experiment [5] was “inactive” throughout.

On to `CC(C)(O)c1ccc2c(c1)C(O)C[C@H]1[C@](C)(C(=O)O)CCC[C@]21C` (some centres undefined), for which the Potency entry in experiment [1], in experiment [2], in experiment [3], in experiment [5] and in experiment [6] was “inactive” throughout.

For the compound `O=C(CSc1nc2c(c(=O)n1-c1ccccc1)SCC2)Nc1ccc(-c2ccccc2)cn1`, the Potency in experiment [1] is 0.0325 µM (active). Also, the Potency result in experiment [2], in experiment [3], in experiment [7], in experiment [5] and in experiment [6] was “inactive” throughout.

Take `C=C1CC[C@@H]2[C@@](C)(CO[C@@H]3O[C@H](CO)C(O)[C@H](O)C3O)[C@H](O)CC[C@@]2(C)[C@@H]1CC/C(C)=C/CO` (some centres undefined): the activity change, negative = cell killing in experiment [1] was -1.61% [at 9.23 µM]. For the same compound, the Potency entry in experiment [2] and in experiment [3] was “inactive” in each case. Besides, the activity change, negative = thiol reactive in experiment [7] is 21.9% [at 11.5 µM]. Further, the activity, negative = inhibition in experiment [5] was 2.18% [at 11.6 µM]. Besides, the redox activity (% of DA3003) in experiment [6] was 11.9% [at 11.5 µM].

In the case of `CC[C@@H](N)CNc1ccnc(-c2cc(-c3cnn(C)c3)ccc2O)n1`, the Potency in experiment [1] was 1.03 µM (active). Besides, the Potency result in experiment [2], in experiment [3], in experiment [4], in experiment [5] and in experiment [6] was “inactive” throughout.

With `CC(=O)OC[C@]12[C@H](OC(C)=O)C(=O)[C@@H]3[C@@H](OC(C)=O)[C@@]14O[C@@]3(C)COC(=O)c1cccnc1[C@@H](C)[C@H](C)C(=O)O[C@@H]([C@H](O)[C@@H]2OC(C)=O)[C@]4(C)O`, the Potency result in experiment [1], in experiment [2], in experiment [3], in experiment [7] and in experiment [5] was “inactive” throughout.

With `Cc1ccccc1NC(=O)Nc1ccc(CC(=O)N(C)[C@@H](CC(C)C)C(=O)NCC[C@H](NC(=O)[C@@H]2CCCN2S(=O)(=O)c2cc(Cl)cc(Cl)c2)C(=O)O)cc1`, the Potency entry in experiment [1], in experiment [2], in experiment [3], in experiment [7], in experiment [5] and in experiment [6] was “inactive” each time.

Turning to `C=C(C(=O)O)[C@H]1C[C@]2(C)[C@@H](O)CC[C@]23O[C@H]1C[C@@H]3C`, the Potency entry in experiment [1], in experiment [2], in experiment [3] and in experiment [5] was “inactive” each time. The Potency in experiment [7] is 29.9 µM (active).

Turning to `CC1OC(OC2C(OC3C(O[C@H]4CC[C@@]5(C)C(CC[C@]6(C)C5C(=O)C=C5C7CC(C)(C)CC(O)[C@]7(C)CC[C@]56C)C4(C)C)OC(C(=O)O)C(O)C3O)OCC(O)C2O)C(O)C(O)C1O` (some centres undefined), the activity change, negative = cell killing in experiment [1] was 0.842% [at 9.23 µM]. Further, the Potency entry in experiment [2] and in experiment [3] was “inactive” in each case. The activity change, negative = inhibition in experiment [4] was 2.88% [at 11.6 µM]. For the same compound, in experiment [5], the activity, negative = inhibition is -14.3% [at 11.6 µM]. Further, the redox activity (% of DA3003) in experiment [6] is 2.04% [at 11.5 µM].

With `CC1COC(Nc2ccc3ncnc(Nc4ccc(OCc5nccs5)c(Cl)c4)c3c2)=N1` (centres undefined), the Potency in experiment [1] is 12.9 µM (active). For the same compound, the Potency entry in experiment [2], in experiment [3], in experiment [7] and in experiment [6] was “inactive” throughout.

Consider `COc1ccc(-c2c(-c3cc(C(=O)O)ccn3)ncn2C)cc1`, for which the Potency result in experiment [1], in experiment [2], in experiment [3], in experiment [5] and in experiment [6] was “inactive” each time.

For `COc1c2c(c(C)c3c1C(=O)OC3)O[C@@]1(C)CCC3(C(C)(C)O)OC(=O)CC[C@]3(C)[C@H]1C2` (some centres undefined), the Potency result in experiment [1], in experiment [2], in experiment [3], in experiment [7], in experiment [5] and in experiment [6] was “inactive” each time.

Regarding `Cc1ccc(NC(=O)Nc2cc(C(F)(F)F)ccc2F)cc1Nc1ccc2c(c1)NC(=O)/C2=C\c1ccc[nH]1`, the figures for the Potency in experiment [1] and in experiment [7] were 20.5 µM (active) and 1.34 µM (active), respectively. For the same compound, the Potency result in experiment [2], in experiment [3] and in experiment [6] was “inactive” throughout.

Take `O=C(NCc1cccc(O)c1)c1cc2cc(F)ccc2[nH]1`: in experiment [1], the Potency is 20.5 µM (active). The Potency entry in experiment [2], in experiment [3], in experiment [7], in experiment [5] and in experiment [6] was “inactive” throughout.

As to `C/C=C/c1ccc(O[C@@H]2O[C@H](CO)[C@@H](O)[C@H](O)[C@H]2O)c(OC)c1`, the Potency entry in experiment [1], in experiment [2], in experiment [3], in experiment [4] and in experiment [6] was “inactive” in each case.

`CCN1CCN(Cc2ccc(NC(=O)c3ccc(C)c(NC(=O)c4cncc(-c5cccs5)c4)c3)cc2C(F)(F)F)CC1`: the Potency in experiment [1] is 51.5 nM (active) and 186 nM (active). The Potency entry in experiment [2], in experiment [3], in experiment [7], in experiment [5] and in experiment [6] was “inactive” each time.

In the case of `Cc1cc(-c2cc(O)ccc2Cl)cc2nnc(Nc3ccc(OCCN4CCCC4)cc3)nc12`, the values for the Potency in experiment [1] and in experiment [7] were 2.9 µM (active) and 3.77 µM (active), respectively. Further, the Potency result in experiment [2], in experiment [3], in experiment [5] and in experiment [6] was “inactive” throughout.

Consider `C=C(C)C(=O)O[C@H]1CC2=CC(C/C(C)=C\[C@H]3OC(=O)C(=C)[C@H]13)OC2=O` (some centres undefined), for which the Potency in experiment [1] was 3.58 µM (active). The Potency result in experiment [2], in experiment [4], in experiment [7], in experiment [5] and in experiment [6] was “inactive” in each case.

As to `Cn1cncc1C(N)(c1ccc(Cl)cc1)c1ccc2c(c1)c(-c1cccc(Cl)c1)cc(=O)n2C` (centres undefined), the Potency in experiment [1] was 0.833 µM (active). The Potency result in experiment [2], in experiment [4], in experiment [5] and in experiment [6] was “inactive” in each case.

With `CC(C)S(=O)(=O)N[C@H]1CCOC[C@@H]1c1ccc(-c2ccc(C#N)s2)cc1`, the Potency entry in experiment [1], in experiment [2], in experiment [4], in experiment [7] and in experiment [5] was “inactive” each time.

`CC(=O)O[C@@H]1[C@@H](OC(=O)/C=C/c2ccccc2)[C@@H](OC(C)=O)[C@H](O[C@H]2[C@@H]3C=CO[C@@H](O[C@@H]4O[C@H](CO)[C@@H](O)[C@H](O)[C@H]4O)[C@@H]3[C@@]3(CO)O[C@@H]23)O[C@H]1C`: the Potency entry in experiment [1], in experiment [2], in experiment [4], in experiment [7], in experiment [5] and in experiment [6] was “inactive” in each case.

For `CCN(Cc1cccnc1)C(=O)CN(c1ccc(OC)nc1)S(=O)(=O)c1ccccc1C`, the Potency entry in experiment [1], in experiment [2], in experiment [4], in experiment [7], in experiment [5] and in experiment [6] was “inactive” in each case.
